8 compounds from PubChem BioAssay (Tox21) can be followed below.

The nature of assay [1]: qHTS assay to identify small molecule antagonists of the androgen receptor (AR) signaling pathway using the MDA cell line in the presence of 0.5 nM R1881 - cell viability counter screen (AID 1259242). Also: nearly all actives have a fitted effect of over 45% in size. In a few lines: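 Concentration-response screen of compounds for toxicity in MDA-kb2 reporter cells: 16 hr at 37C with 0.5 nM R1881, endpoint live-cell protease fluorescence measured in the reporter wells.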
Background: Quantitative high-throughput screening tests each substance at several concentrations.

For assay [2], the target named is Androgen receptor (Homo sapiens) (UniProt P10275). As to the kind of experiment: qHTS assay to identify small molecule antagonists of the androgen receptor (AR) signaling pathway using the MDA cell line in the presence of 0.5 nM R1881 (AID 1259243). Also: nearly all actives have a fitted effect of over 50% in size. Also: potency is read from the fitted curve at half-maximal effect. An outline of the steps: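 With R1881 held at 0.5 nM (final), compound effects on MMTV-luciferase expression in MDA-kb2 cells were scored by luminescence after a 16 hr, 37C incubation.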
Chain of Androgen receptor (Homo sapiens) (P10275 whole entry, looked up): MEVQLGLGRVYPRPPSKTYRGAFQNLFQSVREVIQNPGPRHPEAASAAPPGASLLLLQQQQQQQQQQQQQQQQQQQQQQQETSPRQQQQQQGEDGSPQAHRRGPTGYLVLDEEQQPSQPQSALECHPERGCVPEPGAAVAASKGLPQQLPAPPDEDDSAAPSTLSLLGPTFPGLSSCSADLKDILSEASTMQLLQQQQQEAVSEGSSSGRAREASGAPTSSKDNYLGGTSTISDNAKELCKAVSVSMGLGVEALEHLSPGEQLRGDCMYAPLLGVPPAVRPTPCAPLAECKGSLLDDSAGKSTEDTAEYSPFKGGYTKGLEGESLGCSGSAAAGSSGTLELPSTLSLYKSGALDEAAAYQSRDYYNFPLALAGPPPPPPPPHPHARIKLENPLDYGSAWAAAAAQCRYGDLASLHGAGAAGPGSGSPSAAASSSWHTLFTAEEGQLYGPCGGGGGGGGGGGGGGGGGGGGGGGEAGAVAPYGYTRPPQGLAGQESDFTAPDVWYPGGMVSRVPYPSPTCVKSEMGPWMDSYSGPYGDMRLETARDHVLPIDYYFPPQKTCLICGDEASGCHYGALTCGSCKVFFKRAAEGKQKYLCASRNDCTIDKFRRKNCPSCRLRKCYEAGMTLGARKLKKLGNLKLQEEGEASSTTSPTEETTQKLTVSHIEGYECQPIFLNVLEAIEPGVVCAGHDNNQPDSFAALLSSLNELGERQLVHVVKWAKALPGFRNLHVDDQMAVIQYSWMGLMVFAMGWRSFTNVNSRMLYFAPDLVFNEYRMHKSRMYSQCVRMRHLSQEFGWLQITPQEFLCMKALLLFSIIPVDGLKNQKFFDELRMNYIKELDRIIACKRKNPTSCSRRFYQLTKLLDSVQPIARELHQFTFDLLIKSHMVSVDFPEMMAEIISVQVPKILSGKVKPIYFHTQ

The nature of assay [3]: qHTS assay to identify small molecule HDAC inhibitors (AID 1259364). Also: potency is read from the fitted curve at half-maximal effect.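 Also: wild-type HCT-116 cells with endogenous class I/II HDAC activity; nearly all actives have a fitted effect of over 45% in size.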 An outline of the steps:
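Screening used wild-type human colon HCT-116 cells incubated overnight, dosed with compounds for 2 hours, and assayed with a homogeneous luminogenic HDAC I/II reagent for 30 minutes at room temperature.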

Assay [4] in a line: qHTS assay to identify small molecule HDAC inhibitors - cell viability counter screen (AID 1259365). Also: series mostly up to about 92 µM; nearly all actives have a fitted effect of over 50% in size. In a few lines:
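Measured quantity is CellTiter-Glo luminescence from wild-type HCT-116 cells after compound incubation of 2hr at 37C, 5% CO2; reagent developed 30min at room temperature.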

The nature of assay [5]: qHTS assay to identify small molecule agonists of the sonic hedgehog signaling (Shh) pathway - cell viability counter screen (AID 1259366). Also: nearly all actives have a fitted effect of over 50% in size. In a few lines:
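In quantitative high-throughput format, 3T3 Gli1-Luc cells were exposed to compounds for 24hr and multiplexed for viability using CellTiter-Fluor, incubated 1hr at 37C before the fluorescence read.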

Assay [6] in a line: qHTS assay to identify small molecule antagonists of the sonic hedgehog signaling (Shh) pathway - cell viability counter screen (AID 1259367). Also: nearly all actives have a fitted effect of over 55% in size. In a few lines: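 Tox21 library chemicals were tested on a Gli1-Luc NIH/3T3 clone (2,000 cells/well) stimulated by conditioned medium; viability was quantified as fluorescence from CellTiter-Fluor reagent added at 23 hr.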
Assay [7] is described as follows: qHTS assay to identify small molecule agonists of the sonic hedgehog signaling (Shh) pathway (AID 1259368; calls by dose curve;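 also: NIH/3T3-derived 3T3Gli1-Luc cells carrying a stable Gli1-driven firefly luciferase reporter; series mostly up to about 92 µM; nearly all actives have a fitted effect of over 15% in size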). In a few lines:
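Hedgehog pathway agonism scored by increased firefly luciferase luminescence in 3T3Gli1-Luc cells treated 24 hr at 37 C; detection used a 30 min room-temperature reagent incubation.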

Assay [8] is described as follows: qHTS assay to identify small molecule antagonists of the sonic hedgehog signaling (Shh) pathway (AID 1259369; calls by dose curve; also: nearly all actives have a fitted effect of over 45% in size; also: potency is read from the fitted curve at half-maximal effect). In a few lines:
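NIH/3T3 stable Gli1-Luc clone, 2,000 cells/well, 4hr settle; cpd + conditioned medium 24hr; Luc reagent 30min RT; luminescence.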

Assay [9] concerns the target Estrogen receptor beta (Homo sapiens) (UniProt Q92731). As to the kind of experiment: qHTS assay to identify small molecule agonists of the estrogen receptor beta (ER-beta) signaling pathway (AID 1259377; active = well fitted activation curve with a large enough effect in the signal ratio in the repeat runs, not every such curve was filed as active; the % refers to the signal ratio). An outline of the steps:
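Reporter cells (HEK293T, ER-beta-UAS-bla) receive compounds or DMSO after a 6 hr pre-incubation. They then incubate 16 hr at 37C/5% CO2, and fluorescence from LiveBLAzer B/G substrate is measured after 2 hours at room temperature.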

Assay [10] in a line: qHTS assay to identify small molecule agonists of the androgen receptor (AR) signaling pathway in the presence of an antagonist - cell viability counter screen (AID 1259379).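 Also: MDA-kb2 human breast cancer cells carrying an MMTV luciferase reporter; series mostly up to about 92 µM; nearly all actives have a fitted effect of over 25% in size.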 In a few lines: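 MDA-kb2 viability measured by CellTiter-Fluor fluorescence in the same wells as the luciferase signal; nilutamide 3.0uM final; 15-point compound titration; 16 hr at 37C.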
A short description of assay [11]: qHTS assay to identify small molecule agonists of the estrogen receptor beta (ER-beta) signaling pathway - cell viability counter screen (AID 1259380). Also: nearly all actives have a fitted effect of over 30% in size. Also: potency is read from the fitted curve at half-maximal effect. In a few lines:
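Measured: luminescence from CellTiter-Glo after 30 min at room temperature, added to wells already read for the LiveBLAzer FRET reporter (2 hr substrate); ER-beta-UAS-bla HEK293T cells had 16 hr compound treatment at 37C, 5% CO2.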

Assay [12] concerns the target Androgen receptor (Homo sapiens) (UniProt P10275). As to the kind of experiment: qHTS assay to identify small molecule agonists of the androgen receptor (AR) signaling pathway in the presence of an antagonist (AID 1259381; calls by dose curve; also: nearly all actives have a fitted effect of over 15% in size). In a few lines: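 Luminescent ONE-Glo read, 30min at room temperature, follows 16hr compound exposure (15 concentrations) of MDA-kb2 cells at 37C, 0% CO2, with nilutamide added at 3.0uM final.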

Assay [13] is described as follows: qHTS assay to identify small molecule antagonists of the estrogen receptor beta (ER-beta) signaling pathway - cell viability counter screen (AID 1259382). Also: series mostly up to about 92 µM; nearly all actives have a fitted effect of over 55% in size. In a few lines:
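Readout: luminescence, CellTiter-Glo, same wells as bla assay. System: ER-beta-UAS-bla GripTite HEK293T, 2% charcoal-stripped FBS. Exposure: compounds plus 1nM 17-beta-estradiol, 16 hr, 37C.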

Assay [14] can be described thus: qHTS assay to identify small molecule agonists or antagonists of the thyroid stimulating hormone receptor (TSHR) signaling pathway - wild type cell line counter screen (AID 1259384; calls by dose curve). An outline of the steps: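 Wild-type Hek293 cells, 800/well, 18 h at 37C, then compound with Ro20-1724 for 30 min RT. cAMP by HTRF (cAMP-d2/anti-cAMP cryptate), 1 h RT, fluorescence read. 15 concentrations, triplicates.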

For assay [15], the target named is Thyrotropin receptor (Homo sapiens) (UniProt P16473). As to the kind of experiment: qHTS assay to identify small molecule antagonists of the thyroid stimulating hormone receptor (TSHR) signaling pathway (AID 1259385; calls by dose curve; also: nearly all actives have a fitted effect of over 20% in size). An outline of the steps:
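TSHR-HEK293 cells (800/well) plated 18 h, then compounds with Ro20-1724 and TSH at 1.5 ng/mL final, 30 min at room temperature. cAMP quantified by HTRF (cAMP-d2/anti-cAMP-cryptate, 1 h); 15 concentrations in triplicate.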

Assay [16] is described as follows: qHTS assay to identify small molecule agonists of the estrogen receptor alpha (ER-alpha) signaling pathway in the presence of an antagonist - cell viability counter screen (AID 1259386).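 Also: series mostly up to about 92 µM; cells exposed to compounds for 22 h at 37 °C before the viability read; nearly all actives have a fitted effect of over 30% in size.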 An outline of the steps: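 The test measures whether compounds kill ER-alpha reporter cells (VM7Luc4E2) under antagonist co-treatment (ICI-182,780, 10.0nM). Fluorescence from CellTiter-Fluor is read after a 22hr exposure.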

The target of assay [17] is Estrogen receptor (Homo sapiens) (UniProt P03372). As to the kind of experiment: qHTS assay to identify small molecule agonists of the estrogen receptor alpha (ER-alpha) signaling pathway in the presence of an antagonist (AID 1259383; calls by dose curve; also: top concentration of the series differs between compounds; nearly all actives have a fitted effect of over 15% in size). In a few lines: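 Quantitative HTS confirmation: compounds titrated at 15 concentrations onto estrogen-deprived VM7Luc4E2 cells carrying a four-ERE luciferase construct, with ICI-182,780 present at 10.0nM final. Signal is luminescence after 22hr exposure.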
Chain of Estrogen receptor (Homo sapiens) (P03372 whole entry, looked up): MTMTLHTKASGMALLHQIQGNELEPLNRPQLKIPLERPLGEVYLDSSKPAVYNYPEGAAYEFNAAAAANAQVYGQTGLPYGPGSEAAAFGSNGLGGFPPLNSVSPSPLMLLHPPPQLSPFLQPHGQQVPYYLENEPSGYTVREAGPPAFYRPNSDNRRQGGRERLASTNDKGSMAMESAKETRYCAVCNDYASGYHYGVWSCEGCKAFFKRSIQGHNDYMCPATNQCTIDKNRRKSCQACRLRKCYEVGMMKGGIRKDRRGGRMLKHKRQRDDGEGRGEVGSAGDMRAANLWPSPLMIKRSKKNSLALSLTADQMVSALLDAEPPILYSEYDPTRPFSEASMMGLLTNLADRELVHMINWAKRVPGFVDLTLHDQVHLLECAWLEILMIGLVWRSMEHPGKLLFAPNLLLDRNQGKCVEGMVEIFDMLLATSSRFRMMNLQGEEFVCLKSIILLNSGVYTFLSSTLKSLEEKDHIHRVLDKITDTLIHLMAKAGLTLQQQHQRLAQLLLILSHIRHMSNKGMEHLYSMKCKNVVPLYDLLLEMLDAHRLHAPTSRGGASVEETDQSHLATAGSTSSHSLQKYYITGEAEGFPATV

Assay [18] shares this target. As to the kind of experiment: qHTS assay to identify small molecule antagonists of the estrogen receptor alpha (ER-alpha) signaling pathway using the BG1 cell line in the presence of 0.1 nM 17-beta-estradiol (AID 1259244). Also: nearly all actives have a fitted effect of over 50% in size. Also: potency is read from the fitted curve at half-maximal effect. In a few lines: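 Compounds were tested against 0.1 nM (final) 17beta-estradiol in VM7Luc4E2 cells, which express full-length ER-alpha and an ERE-luciferase reporter; luminescence was recorded following 22 h exposure.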

Assay [19] can be described thus: qHTS assay to identify small molecule phospholipidosis (PLD) inducers (AID 1259344; active = well fitted curve in the direction sought with a large enough effect; an effect the other way counts as inactive or inconclusive). An outline of the steps:
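Image-based: LipidTOX Red pit count/intensity per well and per cell; HepG2, 24 h compound at 37 C, PFA fixation, Hoechst counterstain.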

Assay [20] addresses Estrogen receptor beta (Homo sapiens) (UniProt Q92731). As to the kind of experiment: qHTS assay to identify small molecule antagonists of the estrogen receptor beta (ER-beta) signaling pathway (AID 1259378; active = well fitted inhibition curve with a large enough effect in the signal ratio in the repeat runs, not every such curve was filed as active; the % refers to the signal ratio). An outline of the steps:
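ER-beta-UAS-bla HEK293T cells in 2% charcoal-stripped FBS medium treated with compound plus 1nM final 17-beta-estradiol for 16 hr at 37C. Beta-lactamase reporter read by FRET substrate fluorescence after 2 hours at room temperature.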

Values without a mark were called inactive. Results filed as inconclusive are left out. Activity calls are given as the source filed them. Unless noted, calls follow the shape of the dose curve; as a rule, active = well fitted curve in the direction sought with a large enough effect in the repeat runs; inconclusive = weak or mixed curves; inactive = no such curve, though single readings can be large; an effect the other way counts as inactive or inconclusive.

Chain of Thyrotropin receptor (Homo sapiens) (P16473 whole entry, looked up): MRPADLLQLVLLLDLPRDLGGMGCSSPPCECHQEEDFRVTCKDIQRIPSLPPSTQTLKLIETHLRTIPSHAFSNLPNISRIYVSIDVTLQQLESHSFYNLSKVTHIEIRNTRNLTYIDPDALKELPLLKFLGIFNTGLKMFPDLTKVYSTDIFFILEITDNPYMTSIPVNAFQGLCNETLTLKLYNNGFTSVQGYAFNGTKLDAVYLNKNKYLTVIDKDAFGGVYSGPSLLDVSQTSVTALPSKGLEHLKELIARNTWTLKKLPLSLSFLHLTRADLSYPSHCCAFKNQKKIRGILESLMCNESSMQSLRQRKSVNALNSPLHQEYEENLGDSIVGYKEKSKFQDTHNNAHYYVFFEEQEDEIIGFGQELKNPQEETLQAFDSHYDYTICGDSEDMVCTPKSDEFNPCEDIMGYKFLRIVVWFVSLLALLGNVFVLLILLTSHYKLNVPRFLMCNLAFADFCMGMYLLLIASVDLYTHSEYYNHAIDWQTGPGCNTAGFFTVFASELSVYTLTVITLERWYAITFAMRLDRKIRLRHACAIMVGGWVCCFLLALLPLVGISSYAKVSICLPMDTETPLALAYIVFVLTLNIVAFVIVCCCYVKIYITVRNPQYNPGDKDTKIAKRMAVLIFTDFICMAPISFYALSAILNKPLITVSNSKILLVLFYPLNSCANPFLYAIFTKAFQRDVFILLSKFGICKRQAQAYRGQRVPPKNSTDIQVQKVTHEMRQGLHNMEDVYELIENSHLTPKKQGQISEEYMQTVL
Chain of Estrogen receptor beta (Homo sapiens) (Q92731 whole entry, looked up): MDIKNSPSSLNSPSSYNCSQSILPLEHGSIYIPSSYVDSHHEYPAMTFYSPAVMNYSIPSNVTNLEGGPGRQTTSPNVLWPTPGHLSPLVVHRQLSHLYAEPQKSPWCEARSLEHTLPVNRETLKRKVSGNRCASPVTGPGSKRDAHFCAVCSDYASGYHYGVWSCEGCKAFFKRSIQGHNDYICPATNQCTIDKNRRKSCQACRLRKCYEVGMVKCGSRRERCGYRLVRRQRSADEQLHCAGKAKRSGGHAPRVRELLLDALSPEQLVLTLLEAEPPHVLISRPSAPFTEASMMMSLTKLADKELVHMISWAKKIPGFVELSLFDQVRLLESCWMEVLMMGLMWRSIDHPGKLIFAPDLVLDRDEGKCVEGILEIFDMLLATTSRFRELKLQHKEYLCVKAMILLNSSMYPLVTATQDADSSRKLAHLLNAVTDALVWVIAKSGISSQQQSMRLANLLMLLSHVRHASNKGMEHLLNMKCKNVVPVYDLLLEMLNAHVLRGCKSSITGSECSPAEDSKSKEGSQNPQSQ

Consider `CCCS(=O)c1ccc2nc(NC(=O)OC)[nH]c2c1` (centres undefined), for which the outcome in [1], in [4], in [9], in assay [13] and in assay [14] was inactive. For the same compound, the Potency result in [2], in assay [5], in assay [6], in assay [7], in [8] and in assay [10] was “inactive” throughout. Moreover, the Potency result in [11], in [12], in assay [15] and in [16] was “inactive” in each case. Further, the Potency in [3] is 5.96 µM (active).

Regarding `CCCOc1ccc2c(c1)CC[C@@H]1[C@@H]2CC[C@]2(C)C(OC)CC[C@@H]12` (some centres undefined), the outcome in assay [1], in [4], in [13] and in [14] was inactive. Also, in assay [2], the Potency is 13.3 µM (active). For the same compound, the Potency entry in assay [3], in assay [5], in [6], in [7], in [8] and in [10] was “inactive” throughout. Moreover, the Potency entry in [11], in [12], in assay [17], in assay [15] and in assay [16] was “inactive” in each case.

`CCCCCOc1ccc(C2SC(=O)NC2=O)cc1OCC` (centres undefined): the result in [1], in [19] and in assay [4] was inactive. The Potency entry in [2], in assay [18], in assay [3], in assay [5], in [6] and in assay [7] was “inactive” throughout. Moreover, the Potency result in assay [8], in assay [10], in assay [12], in assay [17], in assay [15] and in [16] was “inactive” in each case. In assay [11], the Potency is 29.8 µM (active).

On to `NCCCN1CCN(CCCN)CC1`, for which the outcome in assay [1], in assay [4], in assay [13] and in [14] was inactive. Further, the Potency result in [2], in assay [18], in assay [3], in [6], in assay [7] and in assay [8] was “inactive” throughout. Besides, the Potency entry in assay [10], in assay [11], in assay [12], in assay [17], in [15] and in assay [16] was “inactive” in each case.

In the case of `CC1=C2[C@H](/C=C(\C)C(=O)O)CC[C@@H](C)[C@H]2CC1`, the outcome in assay [1], in [4], in assay [9] and in [14] was inactive. Also, the Potency was 31.8 µM (active) in [2], 63.4 µM (active) in assay [18], 56.5 µM (active) in assay [8] and 25.2 µM (active) in [11]. Further, the Potency entry in assay [3], in assay [7], in [10], in assay [12], in [17] and in assay [15] was “inactive” in each case. Moreover, in [16], the Potency entry was “inactive”.

In the case of `Cc1cc2nc(N)sc2cc1C`, the result in assay [1], in assay [4] and in assay [14] was inactive. For the same compound, the Potency entry in assay [2], in [5], in assay [6], in [7], in assay [8] and in [10] was “inactive” in each case. Further, the Potency entry in assay [12] and in assay [16] was “inactive” in each case. Further, the Potency in [3] is 0.276 µM (active); in assay [11], 30.9 µM (active).

`Cc1cc(S(=O)(=O)O)c(N)cc1Cl`: the outcome in assay [1], in assay [9] and in [13] was inactive. In addition, the Potency entry in assay [2], in assay [3], in assay [5], in [6], in [7] and in [8] was “inactive” in each case. Moreover, the Potency result in assay [20], in [10], in [11], in assay [12], in [17] and in assay [16] was “inactive” throughout.

For the compound `CCOC(=O)c1cc(=O)c2c(OCC(COc3cccc4oc(C(=O)OCC)cc(=O)c34)OC(=O)[C@@H](N)CCCCN)cccc2o1`, the result in assay [1], in assay [9], in assay [13] and in [14] was inactive. For the same compound, the Potency result in assay [2], in [3], in assay [5], in assay [6], in assay [7] and in assay [8] was “inactive” each time. The Potency entry in assay [20], in [10], in assay [11], in [12], in assay [17] and in assay [15] was “inactive” in each case. In [16], the Potency entry is “inactive”.
